Laboratory results published in PubChem BioAssay (NCI).
About 83,000 compounds went through this panel and 20% of them were active in at least one assay; those are over-represented in the sample as a whole.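 Cell lines were cultured in 96-well plates, exposed to a single compound concentration, and assessed for percent growth 48 hours later.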 Calls of active or inactive are those of the source. The calls were made as follows: active = growth percent below 10; inactive = the rest.

Test system: T-47D breast
Assay: NCI-60 one-dose screen, 48 h (100 = growth as untreated, 0 = no growth, -100 = all killed)
Details: 10 µM unless noted

Structure (SMILES) | growth
O=C1Cc2c([nH]c3ccc([N+](=O)[O-])cc23)-c2ccccc2N1 | 22.1% (inactive)
Cc1ccccc1CNc1ncnc2[nH]ncc12 | 96.9% (inactive)
COc1ccc(OC)c(Nc2nc(-c3c(C)nc4sccn34)cs2)c1 | 26.3% (inactive)
COc1cc2c(cc1OC)C(=O)OC2 | 98.5% (inactive)
CN=C1C=C/C(=N/N=c2/ccn(O)cc2C)C=C1C | 90.1% (inactive)
Cc1nc2ccc(Nc3nc(N4CCOCC4)nc(N4CCN(C)CC4)n3)cc2n1Cc1ccccc1 | 91.9% (inactive)
CC(C)=CCC[C@H](C)c1ccc(C)c2c1OCN(CCO)C2 | 70% (inactive)
COc1ccc(NC(=O)c2ccc(C(F)(F)F)nc2Nc2ccc(Cl)cc2C)cc1Cl | 21.8% (inactive)
O=C(NCCNC(=O)c1cc(S(=O)(=O)NCCc2ccccc2)c(O)c(O)c1O)c1cc(S(=O)(=O)NCCc2ccccc2)c(O)c(O)c1O | 84.1% (inactive)
Cc1ccc(NC(=O)Cn2nncc2CN2C(=O)CSC2=O)cc1C | 98.7% (inactive)
Brc1ccccc1Cn1c(-c2cncs2)nc2ccccc21 | 72.2% (inactive)
COc1cccc(Cn2c(-c3nonc3NC(C)=O)nc3ccccc32)c1 | 42.3% (inactive)
CN1CCN(Cc2ccc(NC(=O)c3cccc(C#Cc4cnc(N)c5ncccc45)c3F)cc2C(F)(F)F)CC1 | 79.9% (inactive)
O=C(Oc1c(Cl)c(Cl)c(Cl)c(Cl)c1Cl)C1CCCN1C(=O)OCc1ccccc1 (stereo unspecified) | 2.01% (active)
Clc1ccc(Nc2ncnc3c2sc2ncccc23)cc1 | 33.5% (inactive)
COc1ccc(/C=C/C(=O)c2ccc(NC(=O)CSc3nnc(-c4ccc(OC)cc4)n3-c3ccccc3)cc2)cc1 | 92.9% (inactive)
CCCCNCCC(O)c1cc2ccc(C(F)(F)F)cc2c2cc(C(F)(F)F)ccc12 (stereo unspecified) | -76.3% (active)
Cc1ccc(N2C3c4ccccc4N(S(=O)(=O)c4ccc(C)cc4)C2c2ccccc2N3S(=O)(=O)c2ccc(C)cc2)cc1 | 93.2% (inactive)
Cc1ccc(C2CC(c3cccs3)=NN2c2ccc(S(N)(=O)=O)cc2)s1 (stereo unspecified) | 71.5% (inactive)

Structure (SMILES) | growth
O=C(Nc1ccc(OS(=O)(=O)c2ccc(F)cc2)cc1)C12CC3CC(CC(C3)C1)C2 | 31.3% (inactive)
CCCCCc1c(C)[nH]c(/C=C2\N=C(c3ccc[nH]3)C=C2CC)c1C | -75% (active)
CC(COC(=O)c1ccccc1)N1CC2CCC(C1)O2 (stereo unspecified) | 103% (inactive)
Cc1cc(C)c(C#N)c(SCC(=O)c2sc3c(C#N)c(C)cc(C)[n+]3c2[O-])n1 | 38.1% (inactive)
COc1ccc(-c2nc(-c3ccccc3OCc3ccccc3OC)nc(C)c2C(C)=O)cc1 | 61% (inactive)
COc1c(-c2cc(-c3ccc(C)o3)[nH]c(=O)n2)c(O)cc2occc12 | 45.5% (inactive)
Cc1cc(NC(=O)C2c3ccccc3C(=O)N(CC(C)C)C2c2cccs2)no1 (stereo unspecified) | 23.9% (inactive)
OC(c1cc2c(Cl)cc(Cl)cc2c2cc(C(F)(F)F)ccc12)C1CCCCN1 (stereo unspecified) | -78.5% (active)
Cc1nc2ccc(Nc3nc(Cl)nc(N4CCOCC4)n3)cc2n1Cc1ccccc1 | 40.6% (inactive)
O=C(CS)OCC(COC(=O)CS)(COC(=O)CS)COC(=O)CS | 89.1% (inactive)
C=CCN(CCOC(=O)c1ccc([N+](=O)[O-])cc1)CCOC(=O)c1ccc([N+](=O)[O-])cc1 | 90.5% (inactive)
CCN1CCN(Cc2ccc(NC(=O)c3nc4ccc5[nH]ncc5c4c4c3CCCC4)cc2C(F)(F)F)CC1 | -69.3% (active)
CN(C)c1ccc(N2Cc3ccccc3OC3=C2C(=O)c2c(O)ccc(O)c2C3=O)cn1 | -47.9% (active)
CCCc1n(Cc2ccc3ccccc3n2)cc[n+]1Cc1ccc2ccccc2c1 | -2.95% (active)
COc1cc(-c2csc(NC(=O)Nc3cccc(C(F)(F)F)c3)n2)cc(OC)c1OC | 7.61% (active)
COc1ccc2[nH]c(C(=O)OCc3ccc4c(Br)cc(Br)c(O)c4n3)cc2c1 | -51.9% (active)
Cc1cc(C)cc(CCCCCCCCCCCCCCCCCC(=O)O)c1 | 82.4% (inactive)
CS(=O)(=O)Nc1cc(-c2cc3ncc(C#N)c(Nc4ccc(Oc5ccccc5)c(Cl)c4)c3s2)cnc1Cl | 15.8% (inactive)
CCn1c(CN2CCN(Cc3ccccc3)CC2)nc2cc(NC(=O)c3cccs3)ccc21 | -62.5% (active)

Test system: BT-549 breast
Assay: as above
Details: 10 µM unless noted

Structure (SMILES) | growth
O=C1Cc2c([nH]c3ccc([N+](=O)[O-])cc23)-c2ccccc2N1 | 5.54% (active)
Cc1ccccc1CNc1ncnc2[nH]ncc12 | 105% (inactive)
COc1ccc(OC)c(Nc2nc(-c3c(C)nc4sccn34)cs2)c1 | 84.8% (inactive)
COc1cc2c(cc1OC)C(=O)OC2 | 118% (inactive)
CN=C1C=C/C(=N/N=c2/ccn(O)cc2C)C=C1C | 107% (inactive)
Cc1nc2ccc(Nc3nc(N4CCOCC4)nc(N4CCN(C)CC4)n3)cc2n1Cc1ccccc1 | 66.1% (inactive)
CC(C)=CCC[C@H](C)c1ccc(C)c2c1OCN(CCO)C2 | 95.8% (inactive)
COc1ccc(NC(=O)c2ccc(C(F)(F)F)nc2Nc2ccc(Cl)cc2C)cc1Cl | 19% (inactive)
O=C(NCCNC(=O)c1cc(S(=O)(=O)NCCc2ccccc2)c(O)c(O)c1O)c1cc(S(=O)(=O)NCCc2ccccc2)c(O)c(O)c1O | 48.8% (inactive)
Cc1ccc(NC(=O)Cn2nncc2CN2C(=O)CSC2=O)cc1C | 98.8% (inactive)
Brc1ccccc1Cn1c(-c2cncs2)nc2ccccc21 | 85.4% (inactive)
COc1cccc(Cn2c(-c3nonc3NC(C)=O)nc3ccccc32)c1 | 41.6% (inactive)
CN1CCN(Cc2ccc(NC(=O)c3cccc(C#Cc4cnc(N)c5ncccc45)c3F)cc2C(F)(F)F)CC1 | 62% (inactive)
O=C(Oc1c(Cl)c(Cl)c(Cl)c(Cl)c1Cl)C1CCCN1C(=O)OCc1ccccc1 (stereo unspecified) | 54.9% (inactive)
Clc1ccc(Nc2ncnc3c2sc2ncccc23)cc1 | 49.1% (inactive)
COc1ccc(/C=C/C(=O)c2ccc(NC(=O)CSc3nnc(-c4ccc(OC)cc4)n3-c3ccccc3)cc2)cc1 | 99.7% (inactive)
CCCCNCCC(O)c1cc2ccc(C(F)(F)F)cc2c2cc(C(F)(F)F)ccc12 (stereo unspecified) | 4.84% (active)
Cc1ccc(N2C3c4ccccc4N(S(=O)(=O)c4ccc(C)cc4)C2c2ccccc2N3S(=O)(=O)c2ccc(C)cc2)cc1 | 115% (inactive)
Cc1ccc(C2CC(c3cccs3)=NN2c2ccc(S(N)(=O)=O)cc2)s1 (stereo unspecified) | 102% (inactive)

Structure (SMILES) | growth
O=C(Nc1ccc(OS(=O)(=O)c2ccc(F)cc2)cc1)C12CC3CC(CC(C3)C1)C2 | 71.9% (inactive)
CCCCCc1c(C)[nH]c(/C=C2\N=C(c3ccc[nH]3)C=C2CC)c1C | -96.6% (active)
CC(COC(=O)c1ccccc1)N1CC2CCC(C1)O2 (stereo unspecified) | 105% (inactive)
Cc1cc(C)c(C#N)c(SCC(=O)c2sc3c(C#N)c(C)cc(C)[n+]3c2[O-])n1 | 30.4% (inactive)
COc1ccc(-c2nc(-c3ccccc3OCc3ccccc3OC)nc(C)c2C(C)=O)cc1 | 98.4% (inactive)
COc1c(-c2cc(-c3ccc(C)o3)[nH]c(=O)n2)c(O)cc2occc12 | 54% (inactive)
Cc1cc(NC(=O)C2c3ccccc3C(=O)N(CC(C)C)C2c2cccs2)no1 (stereo unspecified) | -4.46% (active)
OC(c1cc2c(Cl)cc(Cl)cc2c2cc(C(F)(F)F)ccc12)C1CCCCN1 (stereo unspecified) | 50.4% (inactive)
Cc1nc2ccc(Nc3nc(Cl)nc(N4CCOCC4)n3)cc2n1Cc1ccccc1 | 83.7% (inactive)
O=C(CS)OCC(COC(=O)CS)(COC(=O)CS)COC(=O)CS | 108% (inactive)
C=CCN(CCOC(=O)c1ccc([N+](=O)[O-])cc1)CCOC(=O)c1ccc([N+](=O)[O-])cc1 | 100% (inactive)
CCN1CCN(Cc2ccc(NC(=O)c3nc4ccc5[nH]ncc5c4c4c3CCCC4)cc2C(F)(F)F)CC1 | 79.6% (inactive)
CN(C)c1ccc(N2Cc3ccccc3OC3=C2C(=O)c2c(O)ccc(O)c2C3=O)cn1 | -71.2% (active)
CCCc1n(Cc2ccc3ccccc3n2)cc[n+]1Cc1ccc2ccccc2c1 | -3.95% (active)
COc1cc(-c2csc(NC(=O)Nc3cccc(C(F)(F)F)c3)n2)cc(OC)c1OC | 43.8% (inactive)
COc1ccc2[nH]c(C(=O)OCc3ccc4c(Br)cc(Br)c(O)c4n3)cc2c1 | -88.2% (active)
Cc1cc(C)cc(CCCCCCCCCCCCCCCCCC(=O)O)c1 | 103% (inactive)
CS(=O)(=O)Nc1cc(-c2cc3ncc(C#N)c(Nc4ccc(Oc5ccccc5)c(Cl)c4)c3s2)cnc1Cl | 51% (inactive)
CCn1c(CN2CCN(Cc3ccccc3)CC2)nc2cc(NC(=O)c3cccs3)ccc21 | -30.9% (active)
